# Measurements: article PMC8384837, “Expanding the binding specificity for RNA recognition by a PUF domain”
# Tests used:
# Test in all cases: yeast three-hybrid, YBZ-1, SC-Leu-His + 0.5 mM 3-AT, 4 days
# Conditions in all cases: tags: N-Gal4 AD-HA kept; label: inside an RPR1-promoter hybrid RNA with tandem MS2 sites; ssRNA
# [1] = target: PUM1 PUF domain R3-TRW (Homo sapiens, UniProt Q14671 828-1176, C935T;Q939W)
# In short: (§1)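 Each repeat of the Pumilio-1 PUF domain was randomized at its three base-contacting residues, and these libraries were co-expressed from a centromeric plasmid with matching RNA elements in strain YBZ-1. After four days on SC-Leu (input) or SC-Leu-His + 0.5 mM 3-AT (selection), the repeat regions were PCR-amplified and Illumina-sequenced. The interaction score compares variant frequency between input and selection as a log change, computed in log2 with a pseudocount of 1 for absent variants.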
# [2] = target: PUM1 PUF domain R3-SRT (Homo sapiens, UniProt Q14671 828-1176, C935S;Q939T)
# In short: as §1
# [3] = target: PUM1 PUF domain R1-RTS (Homo sapiens, UniProt Q14671 828-1176, S863R;R864T;Q867S)
# Chain of PUM1 PUF domain R1-RTS (Q14671 828-1176 S863R/R864T/Q867S): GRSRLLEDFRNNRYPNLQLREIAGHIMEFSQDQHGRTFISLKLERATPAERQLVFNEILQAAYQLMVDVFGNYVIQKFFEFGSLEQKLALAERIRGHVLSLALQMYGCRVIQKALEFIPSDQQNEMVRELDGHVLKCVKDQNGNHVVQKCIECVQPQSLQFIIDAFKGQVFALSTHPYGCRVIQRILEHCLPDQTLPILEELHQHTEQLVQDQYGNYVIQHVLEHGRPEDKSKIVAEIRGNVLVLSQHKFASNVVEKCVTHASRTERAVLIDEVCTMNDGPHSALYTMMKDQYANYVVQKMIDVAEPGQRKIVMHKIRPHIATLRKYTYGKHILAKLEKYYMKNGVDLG
# In short: as §1
# [4] = target: PUM1 PUF domain R1-KVI (Homo sapiens, UniProt Q14671 828-1176, S863K;R864V;Q867I)
# In short: as §1
# [5] = target: PUM1 PUF domain R4-ANC (Homo sapiens, UniProt Q14671 828-1176, N971A;H972N;Q975C)
# Chain of PUM1 PUF domain R4-ANC (Q14671 828-1176 N971A/H972N/Q975C): as the sequence (Q14671 828-1176 S863R/R864T/Q867S) above, with R36S, T37R, S40Q, N144A, H145N, Q148C counted along it
# In short: as §1
# [6] = target: PUM1 PUF domain R4-CMC (Homo sapiens, UniProt Q14671 828-1176, N971C;H972M;Q975C)
# In short: as §1
# [7] = target: PUM1 PUF domain R8-LFK (Homo sapiens, UniProt Q14671 828-1176, N1122L;Y1123F;Q1126K)
# In short: as §1
# [8] = target: PUM1 PUF domain R2-LFS (Homo sapiens, UniProt Q14671 828-1176, N899L;Y900F;Q903S)
# In short: as §1
# [9] = target: T1, PUM1 PUF domain R6-RHS (Homo sapiens, UniProt Q14671 828-1176, N1043R;Y1044H;Q1047S)
# T1 sequence: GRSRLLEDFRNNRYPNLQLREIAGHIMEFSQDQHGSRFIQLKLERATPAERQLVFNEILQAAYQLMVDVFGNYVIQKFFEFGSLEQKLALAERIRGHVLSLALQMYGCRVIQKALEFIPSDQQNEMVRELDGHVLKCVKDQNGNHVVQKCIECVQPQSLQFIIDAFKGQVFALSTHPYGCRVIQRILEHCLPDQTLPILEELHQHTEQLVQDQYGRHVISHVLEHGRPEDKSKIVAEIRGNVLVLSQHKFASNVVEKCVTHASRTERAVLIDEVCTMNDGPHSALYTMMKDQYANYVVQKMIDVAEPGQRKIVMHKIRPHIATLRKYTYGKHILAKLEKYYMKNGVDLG
# In short: as §1
sequence,measurement,setting,value
GGCUAGAACUAGUGGAUCCCCCGGCGCCCGGCGGCUCGAGCCCGGGUAAGUGUAAUUAGUCUGCAUGCCGCCGGGCGCCAUGCCUGCAGGUCGACUCUAGAAAACAUG,binding signal,[1],0.56 log2 enrichment (interaction score)
same,binding signal,[2],1.65 log2 enrichment (interaction score)
GGCUAGAACUAGUGGAUCCCCCGGCGCCCGGCGGCUCGAGCCCGGGUAAGUGUAAAUUGUCUGCAUGCCGCCGGGCGCCAUGCCUGCAGGUCGACUCUAGAAAACAUG,binding signal,[3],4.22 log2 enrichment (interaction score)
same,binding signal,[4],4.79 log2 enrichment (interaction score)
GGCUAGAACUAGUGGAUCCCCCGGCGCCCGGCGGCUCGAGCCCGGGUAAGUGUAAAUGGUCUGCAUGCCGCCGGGCGCCAUGCCUGCAGGUCGACUCUAGAAAACAUG,binding signal,[4],2.15 log2 enrichment (interaction score)
GGCUAGAACUAGUGGAUCCCCCGGCGCCCGGCGGCUCGAGCCCGGGUAAGUGUAUAUAGUCUGCAUGCCGCCGGGCGCCAUGCCUGCAGGUCGACUCUAGAAAACAUG,binding signal,[5],4.27 log2 enrichment (interaction score)
same,binding signal,[6],5.2 log2 enrichment (interaction score)
GGCUAGAACUAGUGGAUCCCCCGGCGCCCGGCGGCUCGAGCCCGGGUAAGUGUACAUAGUCUGCAUGCCGCCGGGCGCCAUGCCUGCAGGUCGACUCUAGAAAACAUG,binding signal,[5],2.65 log2 enrichment (interaction score)
same,binding signal,[6],2.87 log2 enrichment (interaction score)
GGCUAGAACUAGUGGAUCCCCCGGCGCCCGGCGGCUCGAGCCCGGGUAAGCGUAAAUAGUCUGCAUGCCGCCGGGCGCCAUGCCUGCAGGUCGACUCUAGAAAACAUG,binding signal,[7],5.27 log2 enrichment (interaction score)
GGCUAGAACUAGUGGAUCCCCCGGCGCCCGGCGGCUCGAGCCCGGGUAAGUGUAAAAAGUCUGCAUGCCGCCGGGCGCCAUGCCUGCAGGUCGACUCUAGAAAACAUG,binding signal,[8],3.97 log2 enrichment (interaction score)
GGCUAGAACUAGUGGAUCCCCCGGCGCCCGGCGGCUCGAGCCCGGGUAAGUGUAAAUAGUCUGCAUGCCGCCGGGCGCCAUGCCUGCAGGUCGACUCUAGAAAACAUG,binding signal,[1],4.35 log2 enrichment (interaction score)
same,binding signal,[7],4.86 log2 enrichment (interaction score)
same,binding signal,[2],4.56 log2 enrichment (interaction score)
same,binding signal,[6],2.5 log2 enrichment (interaction score)
same,binding signal,[9],2.73 log2 enrichment (interaction score)
